For ten compounds, Potency results are on record in PubChem BioAssay (NCATS).

The target of assay [1] is Cytochrome P450 1A2 (Homo sapiens) (UniProt P05177). Put plainly: p450-cyp1a2 (AID 410; calls by dose curve; also: potency is read from the fitted curve at half-maximal effect). Put shortly:
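Luminescent readout of luciferin formed from Luciferin-ME by human CYP1A2; data normalized against complete inhibition by 57 uM furafylline. Enzyme 20nM, substrate 100uM at Km, 100mM KPO4 buffer, 60 min reaction at room temperature.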

The target of assay [2] is Glucocorticoid receptor (Homo sapiens) (UniProt P04150). In words: GR-GFP Redistribution (AID 450;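 active = compounds whose dose series gives a full or clear partial fitted curve of increased nuclear translocation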; also: potency is read from the fitted curve at half-maximal effect). To be noted: U2OS GR-GFP nuclear translocation, laser cytometry, 2 h.
For assay [3] the target is unchanged. In words: GR-EFC Redistribution (AID 451; calls by dose curve; also: potency is read from the fitted curve at half-maximal effect). To be noted: CHO-K1 GR-EFC translocation, beta-gal luminescence, 2 h. Put shortly: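 CHO-K1 cells expressing nuclear EA and GR-ED fragments of b-gal; compounds titrated up to 46 uM final, 2 h at 37 C. GR nuclear translocation read as complemented b-gal luminescence after 1 h RT detection.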
Assay [4] concerns the target 3',5'-cyclic-AMP phosphodiesterase 4B (Homo sapiens) (UniProt Q07343). Put plainly: qHTS Assay for Inhibitors of PDE-IV (AID 607; active = well fitted activation curve with a large enough effect in the main read-out, with a control signal flat, not every such curve was filed as active). In a few lines:
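Live HEK293 cells with a modified cyclic nucleotide-gated (CNG) channel report intracellular cAMP via membrane-potential dye fluorescence (ex 535/em 590 nm). Endogenous PDE-IV was targeted. Compounds were tested at up to 22.9 uM final; RO 20-1724 100 uM served as control.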
On the technique in general: qHTS replaces the single test concentration by a dilution series.

Assay [5] deals with Ubiquitin carboxyl-terminal hydrolase 1 (Homo sapiens) (UniProt O94782). In words: Inhibitors of USP1/UAF1: Pilot qHTS (AID 504865). Also: nearly all actives have a fitted effect of over 35% in size. Also: potency is read from the fitted curve at half-maximal effect. Put shortly: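 In 50mM HEPES pH 7.8 containing 0.5mM EDTA, 1mM TCEP, 0.1 mg/ml BSA and 0.01% Tween-20, 1nM USP1/UAF1 is exposed to compound for 15 min, then Ub-Rho (150nM final) is added and fluorescence is read over time.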
The target in assay [6] is DNA dC->dU-editing enzyme APOBEC-3G (Homo sapiens) (UniProt Q9HC16). Put plainly: qHTS for inhibitors of Vif-A3G interactions: Validation (AID 588379). Put shortly: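 HeLa cells stably expressing Vif and A3G-eYFP, 700 cells/well, incubated overnight at 37 deg C, then exposed to compound overnight at 37 deg C. Inhibition of Vif-mediated degradation read as increased yellow fluorescence (Ex 488/Em 500-530) by laser-scanning cytometry.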

In assay [7] the test system is Zika virus NS2B-NS3 protease. In words: Primary screen GU AMC qHTS for Zika virus inhibitors (AID 1347154). Also: nearly all actives have a fitted effect of over 70% in size. Put shortly: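 Unlinked Zika NS2B hydrophilic domain–NS3 protease complex at 25 nM in 10 mM Tris-HCl pH 8.0, 0.01% Tween 20, with an AMC peptide substrate. Fluorescence change (340/450 nm) over 15 min at room temperature, normalized to controls, fitted to 4-parameter Hill.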

A short description of assay [8]: Primary qHTS for small molecule stabilizers of the endoplasmic reticulum resident proteome: Secreted ER Calcium Modulated Protein (SERCaMP) assay (AID 1508630). Put shortly:
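GLuc-SERCaMP-expressing SH-SY5Y cells, pretreated 16 h with compound, are challenged with thapsigargin to empty ER calcium stores; after 4 h, coelenterazine is added directly to the medium and luminescence is imaged.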

Assay [9] addresses Mitogen-activated protein kinase 10 (Mus musculus) (UniProt Q61831). Put plainly: JNK3 AlphaScreen Assay (AID 530; active = well fitted curve in either direction with a large enough effect, not every such curve was filed as active;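 also: kinase came from lysate of stimulated human HepG2 cells; signal reports phosphorylation of biotinylated GST-cJun 1-79 at Ser73 with 10 µM ATP; series mostly up to about 57 µM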). In a few lines: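 Pre-activated (IL-1β/TNFα) JNK3 in HepG2 lysates phosphorylates biotin-GST-cJun(1-79), 10 uM ATP; anti-phospho-cJun(Ser73) AlphaScreen read at room temperature, pH 7.6 Tris buffer. Compounds pre-incubated 15 min as titrations.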
In general terms: In Alpha technology, singlet oxygen from a donor bead excites a nearby acceptor bead.

Assay [10] deals with Cytochrome P450 3A4 (Homo sapiens) (UniProt P08684). Put plainly: qHTS Assay for Activators of Cytochrome P450 3A4 (AID 885). Also: nearly all actives have a fitted effect of over 65% in size. In a few lines: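 Quantitative HTS format: compounds preincubated with 20nM human CYP3A4 and Luciferin-PPXE substrate at KM, reaction started by NADPH regeneration, stopped after 60 min, luciferase luminescence read 20 min later.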
In assay [11] the target is Cytochrome P450 2D6 (Homo sapiens) (UniProt P10635). In words: qHTS Assay for Inhibitors and Substrates of Cytochrome P450 2D6 (AID 891). Also: potency is read from the fitted curve at half-maximal effect; nearly all actives have a fitted effect of over 60% in size. Put shortly:
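Human CYP2D6 (5 nM) with 30 uM Luciferin-ME EGE (at Km) in 100 mM KPO4, compound preincubated 10 min, then NADPH regeneration system for 60 min at room temperature. Luciferin read by luminescence; normalized to 1.43 uM quinidine.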

Assay [12] deals with Cytochrome P450 2C19 (Homo sapiens) (UniProt P33261). Put plainly: qHTS Assay for Inhibitors and Substrates of Cytochrome P450 2C19 (AID 899). Also: potency is read from the fitted curve at half-maximal effect; nearly all actives have a fitted effect of over 60% in size. Put shortly:
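Signal comes from luciferase acting on luciferin released by CYP2C19-mediated hydroxylation of Luciferin-H EGE, 10uM (KM). Assay mix: 5nM enzyme, 50mM KPO4; 60 min at 37C with NADPH regeneration. Data normalized against 57uM ketoconazole.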

Assay [13] deals with Cytochrome P450 3A4 (Homo sapiens) (UniProt P08684). Put plainly: qHTS Assay for Inhibitors and Substrates of Cytochrome P450 3A4 (AID 884). Also: potency is read from the fitted curve at half-maximal effect; nearly all actives have a fitted effect of over 50% in size. Put shortly:
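20 nM human CYP3A4 with 25 uM Luciferin-PPXE (at KM) in 200 mM KPO4, preincubated 10 min with compound; NADPH regeneration started a 60 min RT reaction. Luciferin detected by luminescence, normalized to 57 uM ketoconazole as full inhibition.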

Molecules are shown by their SMILES. A number with no mark means an inactive call. Results filed as inconclusive are left out. The source made the active and inactive calls. Unless noted, calls follow the shape of the dose curve; as a rule, active = well fitted curve in the direction sought with a large enough effect; inconclusive = small, poorly fitted or top-dose-only effect, or another doubt; inactive = no such curve, though single readings can be large; an effect the other way counts as inactive or inconclusive.

3',5'-cyclic-AMP phosphodiesterase 4B (Homo sapiens), sequence (Q07343 whole entry, looked up): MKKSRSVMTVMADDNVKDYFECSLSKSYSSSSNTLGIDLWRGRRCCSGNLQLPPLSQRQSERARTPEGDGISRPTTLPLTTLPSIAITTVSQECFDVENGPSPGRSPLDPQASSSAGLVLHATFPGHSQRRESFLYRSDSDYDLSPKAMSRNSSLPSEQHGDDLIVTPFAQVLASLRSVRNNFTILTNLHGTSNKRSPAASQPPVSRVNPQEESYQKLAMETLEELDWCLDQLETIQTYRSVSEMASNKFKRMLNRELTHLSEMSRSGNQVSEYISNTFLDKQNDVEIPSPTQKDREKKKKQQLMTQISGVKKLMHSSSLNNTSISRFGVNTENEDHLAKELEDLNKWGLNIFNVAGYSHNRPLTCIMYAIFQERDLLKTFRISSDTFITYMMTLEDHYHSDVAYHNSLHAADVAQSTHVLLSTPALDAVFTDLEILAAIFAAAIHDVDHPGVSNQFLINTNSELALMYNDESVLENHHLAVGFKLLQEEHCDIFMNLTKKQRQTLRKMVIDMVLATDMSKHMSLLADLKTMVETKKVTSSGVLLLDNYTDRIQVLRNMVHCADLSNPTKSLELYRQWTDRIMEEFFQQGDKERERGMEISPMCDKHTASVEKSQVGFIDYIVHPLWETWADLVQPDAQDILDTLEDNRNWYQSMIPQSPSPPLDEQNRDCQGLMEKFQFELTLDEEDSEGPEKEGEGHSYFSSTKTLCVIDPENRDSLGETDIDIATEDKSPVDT
Cytochrome P450 1A2 (Homo sapiens), sequence (P05177 whole entry, looked up): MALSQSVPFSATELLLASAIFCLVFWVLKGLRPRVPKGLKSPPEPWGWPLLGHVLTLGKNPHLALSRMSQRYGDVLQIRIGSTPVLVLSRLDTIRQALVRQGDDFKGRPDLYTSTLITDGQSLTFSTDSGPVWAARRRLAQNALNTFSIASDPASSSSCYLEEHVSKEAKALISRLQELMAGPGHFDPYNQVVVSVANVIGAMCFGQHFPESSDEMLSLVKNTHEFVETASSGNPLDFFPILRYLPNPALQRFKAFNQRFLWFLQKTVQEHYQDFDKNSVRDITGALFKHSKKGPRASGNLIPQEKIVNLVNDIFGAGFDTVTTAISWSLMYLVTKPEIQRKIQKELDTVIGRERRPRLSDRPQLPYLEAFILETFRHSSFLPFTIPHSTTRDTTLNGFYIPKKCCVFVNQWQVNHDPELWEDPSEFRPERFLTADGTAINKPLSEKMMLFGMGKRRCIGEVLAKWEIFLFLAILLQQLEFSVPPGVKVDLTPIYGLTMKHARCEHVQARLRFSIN
Cytochrome P450 2D6 (Homo sapiens), sequence (P10635 whole entry, looked up): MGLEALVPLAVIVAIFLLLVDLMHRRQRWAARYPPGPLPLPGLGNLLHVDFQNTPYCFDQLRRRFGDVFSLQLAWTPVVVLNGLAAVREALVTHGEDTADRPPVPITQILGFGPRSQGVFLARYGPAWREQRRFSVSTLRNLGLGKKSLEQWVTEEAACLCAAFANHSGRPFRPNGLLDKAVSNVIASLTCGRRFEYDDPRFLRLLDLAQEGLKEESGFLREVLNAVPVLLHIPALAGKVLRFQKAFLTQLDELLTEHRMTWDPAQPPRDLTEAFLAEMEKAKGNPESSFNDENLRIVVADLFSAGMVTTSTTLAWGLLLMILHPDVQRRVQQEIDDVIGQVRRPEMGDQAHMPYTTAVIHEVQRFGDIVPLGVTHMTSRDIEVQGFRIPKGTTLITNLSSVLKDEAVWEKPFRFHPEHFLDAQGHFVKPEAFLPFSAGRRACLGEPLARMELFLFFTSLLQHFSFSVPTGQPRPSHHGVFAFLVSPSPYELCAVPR
Cytochrome P450 3A4 (Homo sapiens), sequence (P08684 whole entry, looked up): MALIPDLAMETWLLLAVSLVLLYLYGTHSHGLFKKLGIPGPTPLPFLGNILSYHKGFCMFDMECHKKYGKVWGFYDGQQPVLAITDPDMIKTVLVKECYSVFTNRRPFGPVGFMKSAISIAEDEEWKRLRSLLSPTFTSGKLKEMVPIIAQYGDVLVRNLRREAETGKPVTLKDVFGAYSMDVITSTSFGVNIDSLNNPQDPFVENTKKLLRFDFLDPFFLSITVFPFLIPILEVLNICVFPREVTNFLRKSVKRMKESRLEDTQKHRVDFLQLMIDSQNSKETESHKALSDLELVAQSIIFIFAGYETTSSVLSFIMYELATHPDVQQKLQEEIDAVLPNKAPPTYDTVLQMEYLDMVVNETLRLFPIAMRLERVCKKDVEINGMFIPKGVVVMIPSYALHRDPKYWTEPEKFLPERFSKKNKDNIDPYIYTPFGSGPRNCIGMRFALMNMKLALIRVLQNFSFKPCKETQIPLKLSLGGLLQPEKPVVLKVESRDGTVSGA
Ubiquitin carboxyl-terminal hydrolase 1 (Homo sapiens), sequence (O94782 whole entry, looked up): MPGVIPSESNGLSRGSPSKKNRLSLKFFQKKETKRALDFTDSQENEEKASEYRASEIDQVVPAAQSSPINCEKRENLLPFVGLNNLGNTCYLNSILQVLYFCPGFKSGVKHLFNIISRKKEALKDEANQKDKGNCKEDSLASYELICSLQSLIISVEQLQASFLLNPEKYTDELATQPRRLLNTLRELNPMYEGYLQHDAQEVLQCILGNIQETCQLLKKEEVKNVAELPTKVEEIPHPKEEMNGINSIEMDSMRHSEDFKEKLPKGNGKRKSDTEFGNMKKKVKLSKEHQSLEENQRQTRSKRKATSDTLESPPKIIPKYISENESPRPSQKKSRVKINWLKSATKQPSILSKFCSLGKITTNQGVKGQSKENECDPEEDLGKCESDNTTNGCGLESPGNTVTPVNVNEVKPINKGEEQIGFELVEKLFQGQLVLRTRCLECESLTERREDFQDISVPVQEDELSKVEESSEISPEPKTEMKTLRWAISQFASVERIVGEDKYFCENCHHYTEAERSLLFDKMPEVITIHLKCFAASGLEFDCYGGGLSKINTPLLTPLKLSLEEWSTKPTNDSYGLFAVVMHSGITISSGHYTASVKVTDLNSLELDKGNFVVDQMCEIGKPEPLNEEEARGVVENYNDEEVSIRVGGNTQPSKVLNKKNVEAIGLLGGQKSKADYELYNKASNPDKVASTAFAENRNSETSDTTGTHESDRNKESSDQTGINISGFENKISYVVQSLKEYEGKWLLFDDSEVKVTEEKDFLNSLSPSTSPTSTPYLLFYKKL
Glucocorticoid receptor (Homo sapiens), sequence (P04150 whole entry, looked up, the tested form may be a part): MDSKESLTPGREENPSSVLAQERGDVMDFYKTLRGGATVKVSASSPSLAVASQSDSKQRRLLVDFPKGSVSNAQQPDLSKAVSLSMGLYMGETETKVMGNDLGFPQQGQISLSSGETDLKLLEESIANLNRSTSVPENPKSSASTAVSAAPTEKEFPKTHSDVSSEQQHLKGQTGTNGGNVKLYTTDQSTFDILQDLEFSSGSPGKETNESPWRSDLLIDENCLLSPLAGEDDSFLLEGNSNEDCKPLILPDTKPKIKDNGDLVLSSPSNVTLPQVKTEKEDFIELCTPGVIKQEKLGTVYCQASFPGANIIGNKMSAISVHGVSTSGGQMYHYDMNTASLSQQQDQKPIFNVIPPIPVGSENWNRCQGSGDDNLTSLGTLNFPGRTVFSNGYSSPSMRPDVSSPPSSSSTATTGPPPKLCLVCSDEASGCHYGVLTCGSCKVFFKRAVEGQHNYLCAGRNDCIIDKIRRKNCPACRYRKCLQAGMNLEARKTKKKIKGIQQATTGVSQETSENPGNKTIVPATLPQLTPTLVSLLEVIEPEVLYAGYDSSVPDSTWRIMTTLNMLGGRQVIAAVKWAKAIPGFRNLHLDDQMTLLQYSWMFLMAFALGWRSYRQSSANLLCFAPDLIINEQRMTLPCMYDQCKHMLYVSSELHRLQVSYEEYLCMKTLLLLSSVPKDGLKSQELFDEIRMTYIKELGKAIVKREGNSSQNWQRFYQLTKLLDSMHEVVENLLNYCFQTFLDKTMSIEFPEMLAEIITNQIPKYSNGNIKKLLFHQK
DNA dC->dU-editing enzyme APOBEC-3G (Homo sapiens), sequence (Q9HC16 whole entry, looked up): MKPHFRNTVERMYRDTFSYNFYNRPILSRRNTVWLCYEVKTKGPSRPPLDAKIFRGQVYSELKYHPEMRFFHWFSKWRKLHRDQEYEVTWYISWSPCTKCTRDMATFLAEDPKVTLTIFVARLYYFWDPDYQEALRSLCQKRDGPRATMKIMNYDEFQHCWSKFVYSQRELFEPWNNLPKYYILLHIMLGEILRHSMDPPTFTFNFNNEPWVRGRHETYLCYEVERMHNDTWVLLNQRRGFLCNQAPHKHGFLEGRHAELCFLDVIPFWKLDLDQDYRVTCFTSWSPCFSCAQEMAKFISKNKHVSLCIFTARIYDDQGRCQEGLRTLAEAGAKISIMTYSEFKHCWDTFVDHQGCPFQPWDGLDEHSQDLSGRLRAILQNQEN
Cytochrome P450 2C19 (Homo sapiens), sequence (P33261 whole entry, looked up): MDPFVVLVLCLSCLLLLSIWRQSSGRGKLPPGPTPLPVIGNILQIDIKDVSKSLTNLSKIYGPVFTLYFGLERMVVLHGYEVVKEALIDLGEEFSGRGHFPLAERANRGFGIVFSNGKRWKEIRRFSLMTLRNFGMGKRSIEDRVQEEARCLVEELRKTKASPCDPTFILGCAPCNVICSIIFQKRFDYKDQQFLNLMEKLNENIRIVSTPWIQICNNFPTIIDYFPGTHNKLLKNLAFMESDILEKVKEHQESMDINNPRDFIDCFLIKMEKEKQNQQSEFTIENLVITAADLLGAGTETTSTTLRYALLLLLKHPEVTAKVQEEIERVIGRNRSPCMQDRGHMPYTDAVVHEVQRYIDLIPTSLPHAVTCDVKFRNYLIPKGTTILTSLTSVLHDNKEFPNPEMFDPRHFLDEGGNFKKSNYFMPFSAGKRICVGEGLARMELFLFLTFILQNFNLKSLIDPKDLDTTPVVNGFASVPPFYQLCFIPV

Regarding `COC(=O)Nc1ccc2[nH]cc(CCNC(C)=O)c2c1`, the Potency was 0.316 µM (active) in assay [1], above 46 µM in assay [2] and above 46 µM in assay [3]. For the same compound, the Potency entry in assay [4], in assay [5], in assay [6], in assay [7] and in assay [8] was “inactive” each time.

On to `CC1(C)CC(=O)C([C@H]2C3=C(CC(C)(C)CC3=O)Oc3ccccc32)C(=O)C1`, for which the Potency entry in assay [1], in assay [9], in assay [4], in [10], in [5] and in assay [6] was “inactive” throughout. The Potency entry in assay [7] and in [8] was “inactive” throughout. Besides, the Potency in assay [2] and in [3] was above 46 µM each time.

In the case of `Cc1ccc(S(=O)(=O)/C=C\C#N)cc1`, the Potency in assay [1] is 3.98 µM (active); in [2] it was above 46 µM; in assay [3], above 46 µM; in assay [11] it was 0.0158 µM (active); in assay [12], 5.01 µM (active). In addition, the Potency entry in assay [10], in assay [6], in assay [7] and in assay [8] was “inactive” each time.

`COc1cccc(C=NC=Nc2cccc(OC)c2)c1`: the Potency in assay [1] is 1 µM (active); in [2] it was above 46 µM; in assay [3], above 46 µM. Moreover, the Potency result in assay [10], in assay [6], in assay [7] and in assay [8] was “inactive” each time.

In the case of `CCCCOC(=O)c1cc2c(cn1)[nH]c1ccccc12`, the Potency in assay [1] is 0.158 µM (active); in assay [2], above 46 µM; in [3], above 46 µM; in assay [12], 5.01 µM (active). The Potency entry in assay [9], in assay [10], in assay [6], in assay [7] and in assay [8] was “inactive” each time.

Regarding `c1ccc(N2CCN(CCCOc3ccc4c(c3)OCO4)CC2)cc1`, the Potency in assay [1] is 12.6 µM (active); in assay [2] it was above 46 µM; in assay [3], above 46 µM; in assay [13], 3.16 µM (active); in assay [11], 0.126 µM (active); in assay [12] it was 5.01 µM (active). In addition, the Potency result in [9], in assay [10], in assay [5], in assay [6], in [7] and in assay [8] was “inactive” each time.

With `OC[C@@H](O)COc1cccc2ccccc12`, the results for the Potency in assay [1], in assay [2] and in [3] were 0.631 µM (active), above 46 µM and above 46 µM, respectively. Besides, the Potency entry in [4], in assay [5], in assay [6], in [7] and in assay [8] was “inactive” each time.

For `CCCCCCN(CCCCCC)C(=O)Cc1c(-c2ccc(Cl)cc2)[nH]c2ccc(Cl)cc12`, the Potency in assay [1] is 31.6 µM (active); in assay [2], above 46 µM; in assay [3], above 46 µM. Also, the Potency result in assay [9], in assay [4], in [10], in assay [5], in assay [6] and in assay [7] was “inactive” each time. Besides, in assay [8], the Potency entry was “inactive”.

In the case of `O=C1c2ccccc2CC[C@H]1CNCCc1ccc(O)cc1`, the Potency in [1] is 20 µM (active); in assay [2], above 46 µM; in [3] it was above 46 µM; in [11], 0.398 µM (active). Besides, the Potency entry in assay [4], in [10], in assay [6], in [7] and in [8] was “inactive” throughout.

Take `CCCCCCCCCCCCCCC[C@@H](O)[C@@H](N)CO`: the Potency in [1] was 25.1 µM (active); in [2], above 46 µM; in assay [3], above 46 µM; in assay [11] it was 7.94 µM (active); in assay [5] it was 31.6 µM (active). Moreover, the Potency result in [4], in assay [6], in [7] and in assay [8] was “inactive” in each case.
